Results from the supplement of paper PMC6555819.

Columns and labels:
Assay in all cases: PBM binding z-score (relative to random genomic background probes); higher = stronger binding; sequences stand for … in GC…GCGATTGACAGCGTAGAATGAAGG
[1] = test system: FXR:RXRa (NR concentration 270 nM, RXRa partner concentration 90 nM)
How it was run: (§1)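 Probes were double-stranded and carried 34-nt variable regions with direct-repeat seeds, single-nucleotide variants, half-site ablations and random human genomic background sequences, printed on custom Agilent 4×180K protein-binding microarrays. Arrays were incubated 1 h with ligand-free nuclear receptor dimers in PBS pH 7.4, 2% milk, 0.02% Triton X-100, 1 mM DTT, 0.2 mg/mL BSA and 0.4 mg/ml salmon testes DNA. Antibodies against each partner (one per run) detected binding, and scanned fluorescence was regression-normalized. Binding z-scores use the random background probes as reference.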

[2] = test system: LXRa:RXRa (NR concentration 270 nM, RXRa partner concentration 90 nM)
How it was run: as §1

[3] = test system: LXRa homodimer (NR concentration 270 nM)
How it was run: as §1

[4] = test system: LXRb:RXRa (NR concentration 270 nM, RXRa partner concentration 90 nM)
How it was run: as §1

[5] = test system: LXRb homodimer (NR concentration 270 nM)
How it was run: as §1

[6] = test system: PPARa:RXRa (NR concentration 270 nM, RXRa partner concentration 90 nM)
How it was run: as §1

[7] = test system: PPARg:RXRa (NR concentration 180 nM, RXRa partner concentration 90 nM)
How it was run: as §1

[8] = test system: PPARg:RXRa 270nM:90nM, anti-RXR (NR concentration 270 nM, RXRa partner concentration 90 nM)
How it was run: as §1

[9] = test system: PPARg:RXRa 30nM:10nM, anti-RXR (NR concentration 30 nM, RXRa partner concentration 10 nM)
How it was run: as §1

[10] = test system: PPARg:RXRa 90nM:30nM, anti-RXR (NR concentration 90 nM, RXRa partner concentration 30 nM)
How it was run: as §1

Sequence	PBM binding z-score [1]	PBM binding z-score [2]	PBM binding z-score [3]	PBM binding z-score [4]	PBM binding z-score [5]	PBM binding z-score [6]	PBM binding z-score [7]	PBM binding z-score [8]	PBM binding z-score [9]	PBM binding z-score [10]
CCAGACAGGTGAACGGTAACTCAGTCTGGTACGC	-0.375	-0.082	-0.28	-0.0922	-0.29	0.511	0.882	0.577	-0.465	0.132
GCTAGTTGGTCAGTAAACGGTCACACACCGGTCG	-0.00893	0.121	0.352	-0.139	-0.393	0.395	0.552	-0.0958	-0.311	0.18
GGACCGAGGGCAAAGTTGATAGCATCTGTCGACG	1.12	0.801	-0.42	0.811	-0.953	2.74	3.41	4.82	2.42	4.42
CCGACTGGGGCAAAGGTTTCCATACTCAGTACGA	-0.478	-0.199	-0.443	0.175	-1.02	3.35	8.18	7.78	8.2	9.01
CAAACTAGGTCAAACGTCAAAGTCGAGCCAACCA	5.56	4.17	1.04	3.16	1.12	6.14	10.8	9.01	8.48	9.75
TATGCAGGGTCAAAGGCCAGAGTACGAATGTCGA	7.19	5.51	1.34	4.46	0.828	6.1	7.42	6.8	4.59	6.57
ACTTGCAGGCCAAGTTTGGGTCACTCAAACAAAG	0.638	0.231	-0.189	1.11	-0.0882	1.87	0.148	0.667	-0.561	0.0704
GCAGATAGGTAATACAAGGTGAAAGTCCGATTGT	1.42	2.24	0.134	0.475	-0.791	1.04	0.544	0.592	0.199	0.421
GCTGCTAGGTCAACTCATGGTCAGCTAAAGCTCG	4.3	2.9	0.227	2.29	0.577	3.73	2.73	3.12	0.277	1.79
CGTCCCAGGTCAAGGTCAGTGAAAGAGACTCGAA	6.02	4.67	1.45	3.68	0.553	5	4.32	4.51	1.14	3.02
ATCTCTCGGTAAGACTCAGTTCAGTGAAGAACGC	0.549	0.674	0.845	0.602	1.47	0.3	-0.175	0.19	0.114	0.251
ATCTCTACGTAAAGTTCAGTGAAAGATCGATAGA	0.641	1.57	1.36	1.02	1.16	1.36	1.04	2.47	1.02	1.96
TCATATAGGTAAATAGGTGAAAGTCCGTAAGTTA	1.38	1.32	0.298	1.06	-0.103	3.79	5.17	5.12	4.83	5.34
CCTGTTAGGTCATGGTCAGCTAATCTACAGTATG	4.26	2.77	0.732	2.3	0.739	3.71	1.92	2.38	0.613	1.33
TGTCAAAGTTCAAAGGTAAGGTAAGTATCCACAC	7.21	6.56	4.78	4.45	1.75	5.46	8.72	7.6	5.24	7.45
TTACTAAGGTGAAAGGTCGTTGATGCACGCCTTG	4.62	4.06	0.805	3.47	-0.065	5.91	9.26	8.57	8.09	9.29
CCGACTCGGGCAAGGTTACCATAACGCACAGCCA	-0.303	0.69	-0.249	0.349	-1.13	0.95	1.01	0.916	-0.148	-7.81e-07
AGAATGAGGTTATTAAGATCAGGCAATTGCGGTC	1.46	1.36	0.308	1.11	-0.00931	2.58	1.42	1.73	0.485	1.18
CCTTACGGGTCACTGACGGGTTATAGCATTTGGA	5.28	3.6	0.0563	3.42	0.119	4.67	4.31	4.28	1.63	2.74
GCTTGTATATCAAGGTTAAGAAAGACTAAGCTAA	0.268	1.1	-0.0678	0.659	-0.396	1.19	0.639	0.798	0.189	0.527
CCTAGCAGCCCAGGGTCACTCAAGCATTTCGCTT	2.06	1.93	-0.213	2.17	-0.762	2.99	0.0606	0.885	-0.586	0.325
GGAACGAGGGCAAAGTTGCTAGCATCTGTCGACG	0.659	0.547	-0.512	0.42	-0.761	2.65	3.83	5.03	2.76	5.06

Sequence	PBM binding z-score [1]	PBM binding z-score [2]	PBM binding z-score [3]	PBM binding z-score [4]	PBM binding z-score [5]	PBM binding z-score [6]	PBM binding z-score [7]	PBM binding z-score [8]	PBM binding z-score [9]	PBM binding z-score [10]
CCGACTGGGGCAGAAAGGTTACCATTCCATCCGG	0.282	0.271	-0.165	0.84	-1.08	1.93	1.48	2.66	0.414	2.13
AGATGTAGGTTATCGGGTCATTCAGTTTGCGCAT	3.31	3.21	1.64	3.01	0.639	4.89	6.25	5.84	3.56	5.27
CGAACTAGGTCAAGGACAGCGAATCTCCGCACGC	3.45	2.27	0.194	1.27	-0.45	4.72	7.46	6.26	3.42	5.68
CCAGACAGGTGAGATGGTAACTCAGCCTCGATTA	-0.218	-0.133	0.219	-0.0689	-0.491	0.132	0.33	0.151	-0.316	-0.00959
TCTCAAAGTTCAAAGGTAACGTAAGTATCCACAC	6.76	6.41	5.13	4.82	2.02	5.43	4.77	5.77	5.16	5.6
CCTTACGGGTCACGAGGATATAGCACGACGAGCG	6.44	4.11	0.0313	3.62	-0.175	5.81	6.65	6.23	2.94	4.99
TAGCCTAGGTCATTAAGGGGCCAGTATAGAAAGC	3.58	3.35	0.285	2.67	0.552	3.21	1.75	2.07	0.301	1.11
CTGCCAAGGTGAACAAGGTCGTTGATTACTATTC	0.873	0.86	-0.343	1.15	-0.569	2.25	0.839	1.1	-0.107	0.638
CGTCCAAGGTCAATGCTAGGTCAGTGACAGCATT	6.74	5.78	2.73	4.19	1.14	5.31	4.11	4.64	1.38	3.44
ATCTCTAGGTAAATTTCAGTGAAAGATCGATAGA	0.175	0.31	0.359	0.199	0.934	0.102	0.408	0.671	0.581	0.833
GCTATTAGTTGAAAGGGCCACCGAATGATTCTCG	-0.0568	0.0381	-0.327	-0.256	-0.647	0.401	0.611	1.6	0.211	0.953
CCTACTGGGCCAAGAAAGGTCATTGATTCAGTGA	3.31	4.19	4.12	3.8	-0.225	4.33	2.63	3.17	0.919	2.35
ACTATTAGTTGAGACGAGGGCAAGCGATAGGTTG	0.338	-0.125	-0.12	-0.138	-0.0702	0.257	0.699	0.134	0.381	0.467
CCAGATAGGTGAGAAGGTAACTCAGCCTCGATTA	-0.0268	0.168	0.00136	0.105	-0.314	1.14	1.1	2.3	0.791	1.76
ATATGTAGGTTCGCTGGGGTCATTCAGACTAGGC	4.11	3.93	1.89	4.28	1.4	4.69	2.95	3.83	1.2	2.91
GCTATTTGGTCAGTAAAAGGTCACACACCGGTCG	3.6	4.54	5.27	4.71	1.54	4.7	3.46	4.72	2.76	4.46
TCTTGTACATCAAAGGTTAAGAAAGCCGAAGCCT	1.52	2.15	0.446	2	0.657	2.92	2.52	4.42	3.95	4.35
CCTACGGGGCCATTCAGAGGTCATTGATCATATG	3.56	4.88	6.49	4.17	0.225	3.62	1.16	2.21	0.193	1.32
CCTGCTAGGTCATGGTTAGCTAATCTACAGTATG	3.74	2.32	-0.0293	1.71	-0.265	3.76	2.65	3.06	0.508	2.06
GATGCTAGGTCAGGTTGGTCAGCTAACGGGTACG	1.5	1.03	-0.12	0.742	0.041	1.66	0.776	0.805	-0.511	0.0836
CGAACGAGGGCATGAGTTGATAGTAAATGCCGAT	0.719	0.489	-0.433	0.273	-0.709	1.27	1.45	1.26	0.122	0.578
TCATAAAGGTAAAGGTGAAAGTCGAACGATATGA	1.63	1.78	-0.143	1.63	-0.307	3.51	4.7	5.2	5.07	5.53
